# Records with an inconclusive call do not appear. A call without a number means that no potency is given here. Activity calls are given as the source filed them. Calls follow the shape of the dose curve; as a rule, active = well fitted cell-killing curve with a large enough effect in the repeat runs; inconclusive = weak or mixed curves, or effect the other way; inactive = no such curve, though single readings can be large or run the other way.
# Assay: qHTS assay for identifying genotoxic compounds that show differential cytotoxicity against isogenic chicken DT40 cell lines with known DNA damage response pathways - wild type cell line (AID 743012); also: nearly all actives have a fitted effect of over 60% in size
# Conditions: DT40 wild type chicken cells viability, CellTiter-Glo, 40 h; series mostly up to 68.4 µM
# From the text: U.S. Tox21 Program National Center for Advancing Translational Sciences [NCATS] NIH Chemical Genomics Center [NCGC] U.S. Environmental Protection Agency [EPA] National Institutes of Environmental Health Sciences [NIEHS] National Toxicology Program [NTP] U.S. Food and Drug Administration [FDA] Tox21 Assay Overview: DNA repair pathways play a critical role in cellular homeostasis by repairing DNA damage induced by endogenous processes and xenobiotics. Isogenic chicken DT40 cell lines deficient in different DNA repair pathways can be used to identify genotoxic compounds and aid in characterizing the nature of the DNA damage induced. Two DNA repair-deficient cell lines with disrupted genes, Rad54/Ku70 or Rev3, were used to screen the Tox21 10K compound library. Possible genotoxicity was based on the presence of a significant increase in cytotoxicity in one or more of the DNA repair-deficient cell lines compared to that observed in the parental DNA repair-proficient cell line. CellTiter Glo viability assay (Promega, Madison, WI) was used to measure cell viability in these cells after compound treatment. This assay includes the data from the wild type cell line.
# Tox21 Assay Protocol Summary: 300 DT40 wild type cells in 5 uL/well were dispensed into white, solid-bottom 1536-well plates using a Multidrop Combi (ThermoFisher Scientific, Waltham, MA) dispenser. After the assay plates were incubated at 37 C/5% CO2 for approximately 0.5 hour, 23 nL of compounds dissolved in DMSO, positive controls or DMSO only was transferred into the assay plate by a pintool work station (Kalypsys, San Diego, CA). The assay plates were incubated at 37 C/5% CO2 for 40 hours. After 5 uL per well of CellTiter-Glo reagent was added into each well of the assay plates, the plates were incubated for 30 min at room temperature and the luminescence intensity of the plates was measured using a ViewLux (PerkinElmer, Shelton, CT) plate reader.
# Potency is read from the fitted curve at half-maximal effect.
row,SMILES,Potency
1,CC(C)O,inactive
2,CCCCNc1cc(C(=O)O)cc(S(N)(=O)=O)c1Oc1ccccc1,inactive
3,CC[C@H]1CC[C@H](NCc2cc3c(cc2OC)[C@H]2C[C@H]2C(=O)N3C)[C@H](c2ccccc2)N1,6.86 µM (active)
4,CCCc1c2oc(C(=O)O)cc(=O)c2cc2c(=O)cc(C(=O)O)n(CC)c12,inactive
5,COc1ccccc1N1CCN(CCCNc2cc(=O)n(C)c(=O)n2C)CC1,inactive
6,Nc1cccc(S(=O)(=O)O)c1,inactive
7,CCOC(=O)c1ccccc1O,inactive
8,Cc1ccc([N+](=O)[O-])cc1Cl,inactive
9,Cc1ccc([N+](=O)[O-])c(N)c1,inactive
10,C1CSCCS1,inactive
11,CCCN(CCC)C(=O)C(CCC(=O)O)NC(=O)c1ccccc1 (stereo not given),inactive
12,CCOc1ccccc1N,inactive
13,CCC(=O)c1ccc2c(c1)N(CCCN(C)C)c1ccccc1S2,4.73 µM (active)
14,CN1CCN(C2=Nc3ccccc3Oc3ccc(Cl)cc32)CC1,12.7 µM (active)
15,O=C1CCCCC1C1CCCCC1 (stereo not given),inactive
16,CC1=CC(=O)CC(C)(C)C1=O,inactive
17,O=C(O[C@@H](C(=O)O)[C@@H](OC(=O)c1ccccc1)C(=O)O)c1ccccc1,inactive
18,CN(C)C(=O)NC1(c2ccccc2)CCN(CCC[C@]2(c3ccc(Cl)c(Cl)c3)CCCN(C(=O)c3ccccc3)C2)CC1,10.3 µM (active)
19,O=[N+]([O-])c1nccn1CO[C@@H](CO)[C@H](O)CO,inactive
20,Cc1c(N)cccc1N,inactive

row,SMILES,Potency
1,COc1cc(C)ccc1C(C)C,inactive
2,C=CC(C)(O)CC/C=C(\C)CCC=C(C)C (stereo not given),inactive
3,Nc1ccc2ccccc2c1S(=O)(=O)O,inactive
4,CS(=O)(=O)c1ccc([C@@H](O)[C@@H](CF)NC(=O)C(Cl)Cl)cc1,4.03 µM (active)
5,CN(CC1(C)CCCO1)S(=O)(=O)c1ccc(Cl)c(S(N)(=O)=O)c1 (stereo not given),inactive
6,CC(C)NCC(O)COc1ccc(CCOCC2CC2)cc1 (stereo not given),29.8 µM (active)
7,Cc1cc(NS(=O)(=O)c2ccc(N)cc2)nc(C)n1,inactive
8,CCCCCCC,inactive
9,CCCCCCCCCC#N,inactive
10,NNS(=O)(=O)c1ccc(Oc2ccc(S(=O)(=O)NN)cc2)cc1,inactive
11,CCN(O)CC,inactive
12,CN1CCC[C@@H]1Cc1c[nH]c2ccc(CCS(=O)(=O)c3ccccc3)cc12,26.6 µM (active)
13,Clc1cccc(-c2cc(Cl)cc(Cl)c2)c1,inactive
14,CCCCN1C[C@H](O)[C@@H](O)[C@H](O)[C@H]1CO,inactive
15,OCCN(CCO)CCN(CCO)CCO,inactive
16,C=O,inactive
17,COC(=O)C(C)O (stereo not given),inactive
18,CCCC1CCC(=O)O1 (stereo not given),inactive
19,CC(C)(C)C1CCCCC1=O (stereo not given),inactive
20,Nc1ccc(Oc2ccc(N)c(N)c2)cc1,15.4 µM (active)

# From PubChem BioAssay (Tox21)
